PubChem BioAssay AID1006 (Sanford-Burnham Center for Chemical Genomics, 2008)
Among all 200,000 compounds or so, about 3,000 (1.5%) were called active. The sample holds actives, similar compounds and a random draw of the others, so the mix is not that of the screen.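 How the source made its calls: active means inhibition above about 50% when tested at 10 µM (limit read from the data); inactive means the rest.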

Target: Luciferin 4-monooxygenase (Photinus pyralis) (UniProt P08659)
Assay: firefly luciferase enzyme inhibitors, primary screen, artefact control for luciferase-based inhibitor screens, biochemical, luminescence, ATPLite (AID 1006)
Conditions: 10 min, at 10 µM, hits give high values

Chain of Luciferin 4-monooxygenase (Photinus pyralis) (P08659 whole entry, looked up): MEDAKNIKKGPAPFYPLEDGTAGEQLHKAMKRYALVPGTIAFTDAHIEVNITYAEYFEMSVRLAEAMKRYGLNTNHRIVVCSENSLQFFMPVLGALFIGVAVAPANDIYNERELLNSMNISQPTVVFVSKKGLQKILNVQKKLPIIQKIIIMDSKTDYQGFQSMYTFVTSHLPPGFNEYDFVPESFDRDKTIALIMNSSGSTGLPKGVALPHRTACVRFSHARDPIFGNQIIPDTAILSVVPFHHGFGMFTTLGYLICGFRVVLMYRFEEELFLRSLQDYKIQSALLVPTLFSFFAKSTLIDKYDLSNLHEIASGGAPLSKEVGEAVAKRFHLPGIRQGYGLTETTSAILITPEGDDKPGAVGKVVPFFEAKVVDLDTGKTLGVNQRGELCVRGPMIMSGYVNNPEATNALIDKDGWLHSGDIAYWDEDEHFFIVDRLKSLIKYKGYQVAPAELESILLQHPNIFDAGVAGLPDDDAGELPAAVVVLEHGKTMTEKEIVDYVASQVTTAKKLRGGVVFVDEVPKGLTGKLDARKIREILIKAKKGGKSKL

**Q.** `CC(=O)N1CCN(CC(=O)Nc2ccc(SC(F)F)cc2)CC1` was tested. Which inhibition did it give?
**A.** Its inhibition is -4.2% (inactive).

**Q.** `Cn1c(-c2ccco2)nc2cc3ccccc3cc21` was tested. Which inhibition did it give?
**A.** The inhibition was 95.7% (active).

**Q.** With `COc1ccc(NC(=O)Nc2ccc3nc(C)c(C)nc3c2)cc1` as the compound, how does the inhibition read?
**A.** The inhibition was -4.8% (inactive).

**Q.** `Cc1nc(N2CCOCC2)sc1C(=O)NN` was tested. Which inhibition did it give?
**A.** The inhibition was 0.3% (inactive).

**Q.** Which inhibition does the source give for `CCOc1ccc(C(=O)Nc2cccc(SC)c2)cc1` here?
**A.** The inhibition was 62.1% (active).

**Q.** Which inhibition does the source give for `Cc1noc(C)c1COc1ccc2ccc(=O)oc2c1` here?
**A.** Its inhibition is -2.2% (inactive).

**Q.** For `Cc1cccc(-c2noc(-c3ccc(F)cc3)n2)c1`, which inhibition is on record?
**A.** Its inhibition is 59.9% (active).

**Q.** How did the inhibition turn out when `Cc1ccc(N2C(=O)C(CC(=O)Nc3cccc(F)c3)N(CCc3ccncc3)C2=O)cc1` (stereo not given) was run?
**A.** The inhibition was -0.5% (inactive).

**Q.** Which inhibition does the source give for `COc1ccc(Br)cc1C(=O)NC(=S)Nc1cc(-c2nc3ccccc3[nH]2)ccc1C` here?
**A.** Its inhibition is 2.5% (inactive).

**Q.** How did the inhibition turn out when `Cc1cc(/C=C2\SC(=Nc3ccc(N4CCOCC4)cc3)N(C)C2=O)c(C)n1-c1cccnc1` was run?
**A.** Its inhibition is -0.4% (inactive).

**Q.** `CC1=NN(C(=O)c2ccc(Br)cc2)C(O)(c2ccccc2)C1` (stereo not given) was tested. Which inhibition did it give?
**A.** The inhibition was -3.1% (inactive).

**Q.** Which inhibition does the source give for `COc1cc(CNC2CCCCC2)c(Br)cc1OC1CCCC1` here?
**A.** The inhibition was -3.7% (inactive).

**Q.** For `CN1CCCC(OC(=O)COc2ccc(Br)cc2)C1` (stereo not given), which inhibition is on record?
**A.** The inhibition was -7.7% (inactive).

**Q.** With `O=C(Nc1ccc(-c2ccc3nncn3n2)cc1)C1CCCCC1` as the compound, how does the inhibition read?
**A.** The inhibition was 26.9% (inactive).

**Q.** `CS(=O)(=O)Nc1cccc(-c2cn3ccccc3n2)c1` was tested. Which inhibition did it give?
**A.** Its inhibition is 16.8% (inactive).

**Q.** For `COc1ccc(-n2ncc3c(N4CCCc5ccccc54)ncnc32)cc1`, which inhibition is on record?
**A.** The inhibition was 54.9% (active).

**Q.** How did the inhibition turn out when `O=C1CC(c2c(F)cccc2Cl)C(n2cncn2)C(O)=C1C1NCCc2ccccc21` (stereo not given) was run?
**A.** The inhibition was -4.6% (inactive).

**Q.** How did the inhibition turn out when `Oc1ccc(N=Cc2sc3ccccc3c2Cl)cc1` was run?
**A.** Its inhibition is 65.5% (active).

**Q.** `Cc1ccc(C)c(CSc2nc(-c3ccco3)nc3c2c(=O)n(C)c(=O)n3C)c1` was tested. Which inhibition did it give?
**A.** The inhibition was 0.1% (inactive).

**Q.** For `CCN(CC)C(=O)Oc1ccc(OC(=O)N(CC)CC)cc1`, which inhibition is on record?
**A.** The inhibition was 1.5% (inactive).

**Q.** With `Cn1c(=NC(=O)c2cnccn2)sc2ccccc21` as the compound, how does the inhibition read?
**A.** Its inhibition is 75.5% (active).

**Q.** With `Cc1cc(Br)ccc1SCC(=O)OCC(=O)NCc1ccc2c(c1)OCO2` as the compound, how does the inhibition read?
**A.** Its inhibition is -0.9% (inactive).

**Q.** For `Cn1c(=NC(=O)CSCC(=O)N2CCOCC2)sc2ccccc21`, which inhibition is on record?
**A.** The inhibition was -1.3% (inactive).

**Q.** With `O=c1c2ccccc2nc2n1C1(CCCCC1)Cc1ccccc1-2` as the compound, how does the inhibition read?
**A.** Its inhibition is -6.3% (inactive).

**Q.** With `COc1ccc(/C=C2\CCc3ccccc3C2=O)c(OC)c1OC` as the compound, how does the inhibition read?
**A.** Its inhibition is 1.1% (inactive).

**Q.** For `CSc1nc2ccc(NC(=O)c3c(F)cccc3F)cc2s1`, which inhibition is on record?
**A.** Its inhibition is 12.4% (inactive).

**Q.** How did the inhibition turn out when `CCOc1ccc(N2C(=O)CN(c3cccc4ccccc34)C2=S)cc1` was run?
**A.** The inhibition was -3.3% (inactive).

**Q.** How did the inhibition turn out when `COc1ccc(/C=C/CN2CCCC(C(=O)c3cc(F)ccc3F)C2)cc1` (stereo not given) was run?
**A.** The inhibition was -1.7% (inactive).

**Q.** With `Cc1ccc(S(=O)(=O)N(CC(=O)Nc2cccc([N+](=O)[O-])c2)Cc2ccc(Cl)cc2)cc1` as the compound, how does the inhibition read?
**A.** The inhibition was -6.1% (inactive).

**Q.** `CCN(c1ccccc1)S(=O)(=O)c1ccc2[nH]c(=O)[nH]c2c1` was tested. Which inhibition did it give?
**A.** The inhibition was -6% (inactive).

**Q.** With `COc1cccc(OCC(=O)Nc2ccccc2C(N)=O)c1` as the compound, how does the inhibition read?
**A.** Its inhibition is 59.2% (active).

**Q.** With `CN(C)/N=C/c1cn(-c2ccccc2)nc1-c1cccnc1` as the compound, how does the inhibition read?
**A.** The inhibition was 5.7% (inactive).

**Q.** How did the inhibition turn out when `CCOc1ccc(-n2cnnn2)cc1S(=O)(=O)N1CCC(C)CC1C` (stereo not given) was run?
**A.** The inhibition was -3.6% (inactive).

**Q.** `O=C(NCCOc1ccccc1)c1ccccc1` was tested. Which inhibition did it give?
**A.** Its inhibition is 14.7% (inactive).

**Q.** For `O=c1oc(-c2ccco2)nc2sc3c(c12)CCCCC3`, which inhibition is on record?
**A.** The inhibition was 82.9% (active).

**Q.** For `CCn1c(/C=C/c2ccc([N+](=O)[O-])o2)nc2ccccc2c1=O`, which inhibition is on record?
**A.** Its inhibition is -6.1% (inactive).

**Q.** Which inhibition does the source give for `CC1=C[C@H]2Cc3cc(C)cc(C)c3S(=O)(=O)[C@@H]2C=C1` here?
**A.** The inhibition was -5.9% (inactive).

**Q.** How did the inhibition turn out when `CCOC(=O)c1ccc(NC(=O)C2CC(=O)Nc3nc4ccccc4n32)cc1` (stereo not given) was run?
**A.** Its inhibition is 0.7% (inactive).

**Q.** With `CCCCOc1ccc(-c2nnc(-c3ccco3)o2)cc1` as the compound, how does the inhibition read?
**A.** The inhibition was 25.4% (inactive).

**Q.** For `CC(=O)c1ccc(N2CCN(S(=O)(=O)c3c(C)[nH]c(=O)[nH]c3=O)CC2)cc1`, which inhibition is on record?
**A.** Its inhibition is -3% (inactive).

**Q.** `CCOc1ccc(C(CC(=O)O)NC(=O)C23CC4CC(CC(C4)C2)C3)cc1OC` (stereo not given) was tested. Which inhibition did it give?
**A.** Its inhibition is -3.9% (inactive).

**Q.** How did the inhibition turn out when `Cc1ccc2cc(CN(c3ccc(C)c(C)c3)S(C)(=O)=O)c(=O)[nH]c2c1` was run?
**A.** The inhibition was -3.5% (inactive).

**Q.** How did the inhibition turn out when `COc1cc(C(=S)N2CCOCC2)ccc1O` was run?
**A.** Its inhibition is -1% (inactive).

**Q.** With `O=C(Nc1nnc(C2CC2)s1)c1ccccn1` as the compound, how does the inhibition read?
**A.** The inhibition was 63.4% (active).

**Q.** With `O=C(NNC(=S)NC1CCCCC1)c1ccccc1Cl` as the compound, how does the inhibition read?
**A.** Its inhibition is -0.5% (inactive).

**Q.** With `O=C(Cc1cccs1)Nc1nnc(C2CC2)s1` as the compound, how does the inhibition read?
**A.** The inhibition was -1.8% (inactive).

**Q.** With `COc1ccc(-n2c(=S)[nH]c3sc4c(c3c2=O)CCc2ccccc2-4)cc1` as the compound, how does the inhibition read?
**A.** Its inhibition is 4.5% (inactive).

**Q.** How did the inhibition turn out when `CCNC(=O)CC1C(=O)N(c2ccc(F)cc2)C(=O)N1CCc1sccc1C` (stereo not given) was run?
**A.** The inhibition was -3.3% (inactive).

**Q.** `C1=C(CCNc2ncnc3c2cnn3-c2ccccc2)CCCC1` was tested. Which inhibition did it give?
**A.** Its inhibition is 10.5% (inactive).

**Q.** `COc1ccccc1OCc1nc2ccccc2s1` was tested. Which inhibition did it give?
**A.** The inhibition was 57.9% (active).

**Q.** With `CCOc1cccc(-n2nnnc2-c2ccc(OC)cc2)c1` as the compound, how does the inhibition read?
**A.** Its inhibition is -0.7% (inactive).

**Q.** With `CN1CCN(C(=O)CCc2nc(-c3ccc(Cl)cc3)no2)CC1` as the compound, how does the inhibition read?
**A.** Its inhibition is -4.7% (inactive).

**Q.** Which inhibition does the source give for `COc1ccc(C2Nc3ccccc3C(=O)N2c2ccc(Cl)cc2)cc1Cn1cc([N+](=O)[O-])cn1` (stereo not given) here?
**A.** Its inhibition is -5.8% (inactive).

**Q.** For `COc1cccc(-c2cc(C(=O)N/N=C/c3ccc(OC)c(COC(C)=O)c3)c3ccccc3n2)c1`, which inhibition is on record?
**A.** The inhibition was -1.7% (inactive).

**Q.** Which inhibition does the source give for `Cc1nn(C)cc1/C=N/NC(=O)c1sc2ccccc2c1Cl` here?
**A.** The inhibition was 11.2% (inactive).

**Q.** Which inhibition does the source give for `Cc1ccc2cc3cc(C(=O)N4CCCCCC4)oc3nc2c1` here?
**A.** The inhibition was 69.5% (active).

**Q.** For `CCNS(=O)(=O)c1ccc(NC(=O)c2cncc(Br)c2)cc1`, which inhibition is on record?
**A.** The inhibition was -4.2% (inactive).

**Q.** With `Cc1ccc(C(=O)Nc2ccc(C)c(S(=O)(=O)N(C)C)c2)s1` as the compound, how does the inhibition read?
**A.** Its inhibition is 71.1% (active).

**Q.** `N/C(=N\OC(=O)/C=C/c1ccccc1)c1ccc(Br)cc1` was tested. Which inhibition did it give?
**A.** The inhibition was -0.5% (inactive).

**Q.** For `Cc1ccc(C(=O)Oc2coc(CSc3nnc(NC(=O)c4cccs4)s3)cc2=O)cc1C`, which inhibition is on record?
**A.** Its inhibition is -0.1% (inactive).

**Q.** How did the inhibition turn out when `COc1cc(SC)ccc1C(=O)Nc1cc(C)ccn1` was run?
**A.** The inhibition was 80.7% (active).

**Q.** With `O=C(Oc1cccc(NC2=NS(=O)(=O)c3ccccc32)c1)c1ccncc1` as the compound, how does the inhibition read?
**A.** Its inhibition is -2.8% (inactive).

**Q.** `Cc1cccc(-n2c(C)cc(/C=N\NC(=O)c3cccs3)c2C)c1` was tested. Which inhibition did it give?
**A.** The inhibition was 50.3% (active).

**Q.** With `CC(C)N(Cc1nc(-c2ccc3c(c2)OCO3)no1)CC1CCC(=O)N1` (stereo not given) as the compound, how does the inhibition read?
**A.** Its inhibition is -8.8% (inactive).

**Q.** Which inhibition does the source give for `O=C(Nc1ccnc(-c2ccncc2)n1)c1cccs1` here?
**A.** The inhibition was -0.6% (inactive).
